From PubChem
The list is not random: actives were taken first. Their share in the collection is about 4%.
Rv3671c inh: inhibits the M. tuberculosis serine protease Rv3671c | AID 2606 | 320,000 compounds, 0.048% hits | inhibition, % at 5.96 µM | P9WHR9; in the data active = inhibition above about 38%;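 note: extracellular domain of Rv3671c used as enzyme; 0% = enzyme with DMSO and 100% = no enzyme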
GDH-TPI inh: GDH-TPI coupled enzyme inhibition counter-screen. 360,000 compounds, 1.2% hits. inhibition, % at 4.8 µM. GDH-TPI coupled enzyme counterscreen, NADH absorbance; in the data active = inhibition above about 30%;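 note: 0% = DMSO wells and 100% = wells lacking the enzyme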
RecA splice inh: blocks M. tuberculosis RecA intein splicing; AID 2221; cell-free RecA intein splicing, fluorescence; 290,000 compounds, 0.75% hits; inhibition, % (concentration not given with the values); in the data active = inhibition above about 30%; inconclusive = no clear call, values can overlap the other calls;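 note: 0% = vehicle wells and 100% = reference inhibitor control wells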
UGM FP inh: Mtb UDP-galactopyranose mutase inhibition | purified UGM, fluorescence polarization probe displacement | inhibition, % at 10 µM | 320,000 compounds, 0.06% hits | AID 504406; in the data active = inhibition above about 10%, passing the limit was not always enough; inconclusive = no clear call, values can overlap the other calls
Target sequence (P9WIQ1 whole entry, looked up): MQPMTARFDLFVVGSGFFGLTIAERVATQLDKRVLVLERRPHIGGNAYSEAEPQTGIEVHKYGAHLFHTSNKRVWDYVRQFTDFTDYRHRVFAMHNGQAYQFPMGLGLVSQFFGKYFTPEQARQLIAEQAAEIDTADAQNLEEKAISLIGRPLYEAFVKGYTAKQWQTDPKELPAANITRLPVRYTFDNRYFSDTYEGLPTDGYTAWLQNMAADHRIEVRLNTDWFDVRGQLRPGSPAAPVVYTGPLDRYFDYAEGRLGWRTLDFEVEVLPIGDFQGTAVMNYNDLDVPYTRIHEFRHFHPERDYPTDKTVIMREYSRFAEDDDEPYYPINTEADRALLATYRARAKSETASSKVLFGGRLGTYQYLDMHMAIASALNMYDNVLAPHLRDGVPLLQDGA
FBA Mtb inh: Mtb fructose-bisphosphate aldolase inhibition. P9WQA3. purified M. tuberculosis FBA, fluorescence read-out. inhibition, % at 1 µM. 360,000 compounds, 2.3% hits; in the data active = inhibition above about 27%;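 note: 0% = vehicle and 100% = reference inhibitor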
Mtb betalactam: beta-lactam sensitization of Mtb H37Rv | M. tuberculosis H37Rv growth with meropenem, percent inhibition | inhibition, % at 25 µM | 330,000 compounds, 0.27% hits | AID 434955;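 note: growth measured after seven days incubation then overnight dye step; 0% = bacteria only wells and 100% = bacteria with antibiotic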
GFP chromophore: counter-screen GFP chromophore formation inhibition | shares compounds with RecA splice inh | cell-free GFP chromophore formation, fluorescence | EC50, µM | 2,100 compounds, 83% hits | AID 434968
* marks the source's active call; other numbers are inactive results; ? = inconclusive; · = no result given. Unless noted, the rule behind the calls is not given here.

SMILES	Rv3671c inh	GDH-TPI inh	RecA splice inh	UGM FP inh	FBA Mtb inh	Mtb betalactam	GFP chromophore
COc1ccccc1NC(=O)c1cnc(SCC(=O)NCC2CCCO2)n(C)c1=O (stereo unspecified)	-1	28	45*	1	-1	79	>38
CN1CCN(C2=C(Cl)C(=O)N(c3ccc(Cl)cc3)C2=O)CC1	1	13	33*	-1	4	49	0.16*
O=c1c2ccccc2ccc2ccccc12	1	14	·	2	6	5	·
CC(=O)Nc1ccc(S(=O)(=O)NCCC(=O)OCc2ccc([N+](=O)[O-])cc2)cc1	4	3	-2	1	-1	-11	·
Cc1cc(C)cc(NC(=O)Nc2c(Br)cnn2C)c1	-4	9	0	-2	3	12	·
CC(NC(=O)Cn1ncc(Cl)c(Cl)c1=O)C12CC3CC(CC(C3)C1)C2 (stereo unspecified)	0	4	49*	-1	-4	-10	?
Cc1ccc(Sc2oc(/C=N/n3cnnc3)cc2Br)cc1	0	17	62*	-1	-2	8	35*
O=C(O)c1ccccc1C(=O)N1N=C(c2ccccc2)CC1c1ccccc1O (stereo unspecified)	-6	6	-1	3	1	-4	·
Cc1cc(C(=O)Cn2ncc(Cl)c(Cl)c2=O)c(C)n1CC(F)(F)F	-3	8	36*	-3	-1	100	6*
CCOC(=O)c1nc(C)n(-c2ccc(Cl)cc2)n1	-2	3	49*	2	1	-1	>38
O=C(O)c1ccccc1N1C(=O)c2cccc3cccc(c23)C1=O	-2	12	-8	1	-1	0	·
O=C1C(Cl)=C(N2CCOCC2)C(=O)N1c1cccc(Cl)c1	-11	17	84*	1	-1	98	2.8*
CCOc1ccc(NC(=O)C2CC(=O)N(c3ccccc3F)C2)cc1 (stereo unspecified)	-1	1	1	2	1	-12	·
CN(CC(=O)Nc1cccc(S(=O)(=O)N(C)c2ccccc2)c1)Cc1cccs1	·	8	·	·	-5	·	·
CCOc1cc(C2C(C#N)=C(N)Oc3n[nH]c(-c4ccccc4)c32)ccc1O (stereo unspecified)	-7	-7	83*	-1	-3	-3	6.4*
CCOC(=O)C1=C(C)NC(SCc2cc(=O)[nH][nH]2)=C(C#N)C1c1cccs1 (stereo unspecified)	6	10	70*	1	-2	3	20*
O=C(Cc1cc(=O)[nH][nH]1)N/N=C/c1c(F)cccc1Cl	-42	2	95*	-5	2	-4	7.9*
CCN(CC)S(=O)(=O)c1ccc(N2CCN(S(=O)(=O)c3ccccc3C#N)CC2)nc1	3	4	32*	·	7	-1	>38
O=C(Oc1ccccc1C(=O)Nc1ccccc1)c1ccccc1Br	20	7	54*	-1	2	7	36*
Cc1ccc(S(=O)(=O)N(C)C)cc1NC(=O)COC(=O)C1CC1	3	-14	1	-1	2	-1	·
O=C(CCl)N1N=C(c2cccs2)CC1c1ccco1 (stereo unspecified)	7	18	63*	0	4	100	31*
COc1ccc(C(C(=O)NC(C)(C)C)N(C(=O)CCC(=O)Nc2cc(C)on2)c2ccc(C)c(C)c2)cc1 (stereo unspecified)	-3	10	0	-3	0	12	·
Cc1ccc(-c2[nH]nc3c2C(c2ccc(OC(=O)N4CCOCC4)cc2)C(C#N)=C(N)O3)cc1 (stereo unspecified)	-19	6	82*	-1	0	-1	11*
O=c1cc(C2CCNCC2)[nH][nH]1	-23	-4	87*	-1	0	-11	5.4*
CCCc1nnc(NC(=O)c2nc(S(=O)(=O)Cc3cccc(C)c3)ncc2Cl)s1	-7	8	85*	0	-1	3	>38
SMILES	Rv3671c inh	GDH-TPI inh	RecA splice inh	UGM FP inh	FBA Mtb inh	Mtb betalactam	GFP chromophore
Cc1[nH]nc2c1C1(CCOCC1)C(C#N)=C(N)O2	2	4	78*	1	-1	-8	13*
O=C(O)c1ccc2c3c(ncnc13)-c1ccccc1C2=O	3	·	44*	2	·	66	4.4*
O=C(O)CSc1cc(NS(=O)(=O)c2ccc(Br)cc2)c2ccccc2c1O	-145	0	97*	2	3	8	0.68*
O=C(CN1CCCCC1)Nc1nnc(-c2ccccc2)s1	-3	3	-3	-1	-1	3	·
CC(=O)Oc1ccc(C(=O)Nc2ccccc2NC(=O)c2ccc(OC(C)=O)cc2)cc1	-6	-4	1	-1	2	6	·
CCN(CC)CCN1C(=O)C(O)=C(C(C)=O)C1c1ccccc1[N+](=O)[O-] (stereo unspecified)	-14	3	77*	1	-1	3	7.8*
Cc1cc(C(=O)CCl)c(C)n1CCc1ccc(Cl)cc1	2	3	62*	0	4	100	21*
CC(C)(C)C(=O)N1Cc2cc(-c3ccccc3)ccc2-n2nncc2C1	·	·	·	·	1	·	·
COC(=O)[C@@]1(Cc2ccccc2)[C@@H]2C(=CC(=O)[C@H]2CC(=O)C(=O)N(C)C)CN1C(=O)c1ccccc1	3	4	70*	2	2	-7	16*
Cc1cc(C)nc(/N=C(\NC(=O)C(C)(C)C)Nc2ccccc2)n1	0	-11	1	3	-1	-8	·
CS(=O)(=O)c1ncc(Cl)c(C(=O)Nc2ccc(N3CCOCC3)cc2)n1	-8	11	45*	-1	-3	3	38*
CN1CCC(N(C)C(=O)c2cc(S(=O)(=O)N(C)c3ccccc3)ccc2Cl)CC1	-1	-12	·	4	1	7	·
COCOCCn1cc(CN2CCS(=O)(=O)N(Cc3ccc(-c4cccc(CO)c4)cc3)C(C)C2=O)nn1 (stereo unspecified)	·	-1	·	·	0	·	·
CN(C(=O)COC(=O)c1ccc2c(c1)OCCO2)C1CCCCC1	·	2	·	·	-1	·	·
Cc1cc(C)c2c(ccc3ccccc32)n1	·	3	·	·	0	·	·
O=C(CCl)N1c2ccccc2OCC1c1ccccc1 (stereo unspecified)	-6	-5	81*	-2	-7	99	4.5*
CC(C)(C)NC(=O)c1ccc2c3c(cccc13)CC2	5	9	1	3	13	86	·
CCCCCCCCCC[N+](C)(C)CC/C=C1/c2ccccc2Sc2ccc(Cl)cc21	14	4	69*	-3	0	100	12*
CCOC(=O)Cc1[nH]nc2c1C(c1cccc(OC)c1OC)C(C#N)=C(N)O2 (stereo unspecified)	0	4	45*	0	2	-3	>38
CCOC(=O)c1c(NC(=O)CSc2nnc(-c3c[nH]c4ccccc34)n2CCOC)sc2c1CCCC2	-9	14	32*	-3	1	1	>38
c1ccc(-c2cn3c(n2)SCC3)cc1	1	-1	1	-2	1	-17	·
